# From the supplement of paper PMC10849652
# About 8,800 targets were measured; listed, in parts, are those with a hit and a random draw of the rest. About 0.5% of all pairs of compound and target were hits. Values without a mark were called inactive.
# Key:
# Test in all cases: log2 fold change, soluble protein after heating vs DMSO (PISA); higher = thermal stabilisation; K562 lysate, 10 uM; active = over 0.2 and 3.5 SD of the protein, either way, in both replicates (recomputed)
# ibrutinib = compound: C=CC(=O)N1CCC[C@@H](n2nc(-c3ccc(Oc4ccccc4)cc3)c3c(N)ncnc32)C1 [ibrutinib]
# Procedure, shortened: (§1)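 Log-two fold change in thermal stability relative to solvent controls is reported from duplicates. For each sample, crude K562 extract from dounce-homogenised pellets in PBS pH 7.4 with 1 mM MgCl2, at 1 mg/mL protein, was treated with 10 μM compound for 30 min. Aliquots heated for 3 min across 48°C-58°C were pooled, brought to 0.5% NP-40 at 4°C and cleared at 21,000xg for 90 min. The supernatant was quantified by TMTpro 16plex LC-MS/MS with channel sums equalised.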
# [1] = compound: CC(=O)c1cnc2ccc(-c3cc(Cl)c(O)c(Cl)c3)nc2c1N[C@H]1CC[C@H](CN(C)C)CC1
# Procedure, shortened: as §1
# ralimetinib = compound: CC(C)(C)Cn1c(N)nc2ccc(-c3[nH]c(C(C)(C)C)nc3-c3ccc(F)cc3)nc21 [ralimetinib]
# Procedure, shortened: as §1
# [2] = compound: CC(C)(O)CC(=O)NCCn1ccc2ncnc(Nc3ccc(Oc4cccc(C(F)(F)F)c4)c(Cl)c3)c21
# Procedure, shortened: as §1
# [3] = compound: CC(C)C1=C2N=C(C=C(N2N=C1)NCC3=CC=CC=C3)NCCCCCCN
# Procedure, shortened: as §1
# [4] = compound: CC1=C(C(CC(=O)N1)C2=CC=C(C=C2)C(F)(F)F)C(=O)NC3=C(C=C4C(=C3)C=NN4)F
# Procedure, shortened: as §1
# [5] = compound: CC1=C(C2=C(C=C1)C(=O)C3=CC=CC=C3N2CCCN)C
# Procedure, shortened: as §1
# [6] = compound: CC1=C(C=C(C=C1)NC(=O)C2=CC(=CC=C2)C(C)(C)C#N)NC3=CC4=C(C=C3)N=CN(C4=O)C
# Procedure, shortened: as §1
# [7] = compound: CC1=C(C=C(C=C1)NC(=O)C2=CC(=CC=C2)N(C)C)NC(=O)C3=CC=C(C=C3)O
# Procedure, shortened: as §1
# [8] = compound: CC1=CC=C(C=C1)SC2=C3C=C(SC3=CN=C2)C(=O)N
# Procedure, shortened: as §1
# Chain of UniProt Q8WVV9 (Q8WVV9 whole entry, looked up): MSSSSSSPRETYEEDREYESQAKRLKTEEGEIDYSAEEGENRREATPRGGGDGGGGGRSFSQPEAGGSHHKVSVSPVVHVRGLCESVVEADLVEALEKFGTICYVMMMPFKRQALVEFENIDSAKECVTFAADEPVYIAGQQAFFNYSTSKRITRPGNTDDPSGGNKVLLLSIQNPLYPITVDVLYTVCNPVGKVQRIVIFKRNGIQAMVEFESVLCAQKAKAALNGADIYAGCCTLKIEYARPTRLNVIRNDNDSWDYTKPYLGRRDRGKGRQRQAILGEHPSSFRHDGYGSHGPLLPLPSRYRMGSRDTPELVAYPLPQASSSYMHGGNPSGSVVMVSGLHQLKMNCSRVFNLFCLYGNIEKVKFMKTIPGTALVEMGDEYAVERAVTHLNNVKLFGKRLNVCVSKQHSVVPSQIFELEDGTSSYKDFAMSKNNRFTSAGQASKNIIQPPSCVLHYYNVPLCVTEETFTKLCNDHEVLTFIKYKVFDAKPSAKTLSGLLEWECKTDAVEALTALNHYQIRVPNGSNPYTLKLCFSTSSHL
# Chain of UniProt Q6AI08 (Q6AI08 whole entry, looked up): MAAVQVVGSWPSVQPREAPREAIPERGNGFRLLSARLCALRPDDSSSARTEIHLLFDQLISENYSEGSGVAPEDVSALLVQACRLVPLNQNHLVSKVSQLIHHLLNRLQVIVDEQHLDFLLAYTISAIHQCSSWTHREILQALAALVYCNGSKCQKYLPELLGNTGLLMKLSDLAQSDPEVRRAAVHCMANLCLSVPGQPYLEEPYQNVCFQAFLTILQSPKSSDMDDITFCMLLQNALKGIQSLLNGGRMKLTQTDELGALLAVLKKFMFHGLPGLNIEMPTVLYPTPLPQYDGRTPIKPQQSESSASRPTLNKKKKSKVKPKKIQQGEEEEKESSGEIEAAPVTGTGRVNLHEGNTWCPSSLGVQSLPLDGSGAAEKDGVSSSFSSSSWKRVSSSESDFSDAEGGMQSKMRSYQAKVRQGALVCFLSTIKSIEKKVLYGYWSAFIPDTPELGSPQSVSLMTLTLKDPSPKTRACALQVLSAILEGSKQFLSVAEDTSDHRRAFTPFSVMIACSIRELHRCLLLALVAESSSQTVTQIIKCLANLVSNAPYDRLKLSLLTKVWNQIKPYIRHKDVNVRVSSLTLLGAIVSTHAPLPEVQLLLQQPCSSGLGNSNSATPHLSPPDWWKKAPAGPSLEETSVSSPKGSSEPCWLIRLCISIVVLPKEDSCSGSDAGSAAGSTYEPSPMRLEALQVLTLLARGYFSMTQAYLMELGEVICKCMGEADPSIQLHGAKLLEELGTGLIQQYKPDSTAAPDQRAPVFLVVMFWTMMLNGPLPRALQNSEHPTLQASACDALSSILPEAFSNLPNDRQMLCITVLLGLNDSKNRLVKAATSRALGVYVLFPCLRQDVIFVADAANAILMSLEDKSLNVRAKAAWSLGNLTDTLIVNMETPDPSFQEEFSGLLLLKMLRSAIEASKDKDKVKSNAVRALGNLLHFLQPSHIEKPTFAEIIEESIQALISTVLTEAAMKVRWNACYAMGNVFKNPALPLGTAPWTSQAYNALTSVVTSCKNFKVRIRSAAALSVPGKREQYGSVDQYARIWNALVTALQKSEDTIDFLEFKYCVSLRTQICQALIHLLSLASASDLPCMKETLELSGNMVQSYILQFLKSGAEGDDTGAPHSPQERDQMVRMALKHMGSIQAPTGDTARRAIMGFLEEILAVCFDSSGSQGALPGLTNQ
# Chain of UniProt Q14145 (Q14145 whole entry, looked up): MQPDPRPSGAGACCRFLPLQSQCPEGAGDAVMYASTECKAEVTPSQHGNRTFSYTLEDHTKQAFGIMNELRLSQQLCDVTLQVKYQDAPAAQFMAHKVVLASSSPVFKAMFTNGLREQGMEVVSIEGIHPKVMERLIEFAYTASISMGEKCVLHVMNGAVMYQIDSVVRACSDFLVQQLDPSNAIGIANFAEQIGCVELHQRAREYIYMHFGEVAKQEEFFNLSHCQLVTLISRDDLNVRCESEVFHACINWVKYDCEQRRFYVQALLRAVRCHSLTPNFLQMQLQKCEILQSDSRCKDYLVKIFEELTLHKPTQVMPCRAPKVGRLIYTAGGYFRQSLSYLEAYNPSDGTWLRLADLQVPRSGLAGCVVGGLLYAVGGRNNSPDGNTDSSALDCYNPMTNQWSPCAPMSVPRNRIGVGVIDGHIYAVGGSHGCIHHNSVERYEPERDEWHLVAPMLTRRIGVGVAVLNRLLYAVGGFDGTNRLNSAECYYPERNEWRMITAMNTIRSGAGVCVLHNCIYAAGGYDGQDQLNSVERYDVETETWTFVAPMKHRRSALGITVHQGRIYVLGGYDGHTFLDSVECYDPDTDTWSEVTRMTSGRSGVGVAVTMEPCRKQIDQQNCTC
# Chain of UniProt P50747 (P50747 whole entry, looked up): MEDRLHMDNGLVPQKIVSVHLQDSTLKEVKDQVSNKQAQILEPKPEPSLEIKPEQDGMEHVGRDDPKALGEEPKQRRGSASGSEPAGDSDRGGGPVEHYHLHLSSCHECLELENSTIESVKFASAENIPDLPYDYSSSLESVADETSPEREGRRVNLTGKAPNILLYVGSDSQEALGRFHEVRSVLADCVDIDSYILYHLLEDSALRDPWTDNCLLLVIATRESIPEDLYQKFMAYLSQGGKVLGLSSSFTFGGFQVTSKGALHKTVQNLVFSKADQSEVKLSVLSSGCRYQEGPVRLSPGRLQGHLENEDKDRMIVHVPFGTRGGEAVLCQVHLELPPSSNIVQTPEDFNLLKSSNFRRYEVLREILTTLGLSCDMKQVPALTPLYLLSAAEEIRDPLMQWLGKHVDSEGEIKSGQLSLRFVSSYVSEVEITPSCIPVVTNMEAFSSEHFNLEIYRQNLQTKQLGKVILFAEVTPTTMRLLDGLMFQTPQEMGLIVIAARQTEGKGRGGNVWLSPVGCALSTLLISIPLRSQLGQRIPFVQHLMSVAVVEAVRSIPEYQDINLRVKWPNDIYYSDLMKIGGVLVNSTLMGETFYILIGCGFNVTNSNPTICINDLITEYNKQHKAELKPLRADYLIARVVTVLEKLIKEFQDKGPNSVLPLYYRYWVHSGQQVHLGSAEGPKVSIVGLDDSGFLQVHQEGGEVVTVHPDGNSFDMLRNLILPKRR
# Chain of UniProt P09211 (P09211 whole entry, looked up): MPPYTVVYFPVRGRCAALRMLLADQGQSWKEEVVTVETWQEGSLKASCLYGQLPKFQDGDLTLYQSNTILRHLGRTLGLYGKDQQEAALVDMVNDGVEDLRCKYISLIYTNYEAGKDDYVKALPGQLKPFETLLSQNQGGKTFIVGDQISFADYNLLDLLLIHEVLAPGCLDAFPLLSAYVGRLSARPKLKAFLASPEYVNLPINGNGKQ
# Chain of UniProt O60547 (O60547 whole entry, looked up): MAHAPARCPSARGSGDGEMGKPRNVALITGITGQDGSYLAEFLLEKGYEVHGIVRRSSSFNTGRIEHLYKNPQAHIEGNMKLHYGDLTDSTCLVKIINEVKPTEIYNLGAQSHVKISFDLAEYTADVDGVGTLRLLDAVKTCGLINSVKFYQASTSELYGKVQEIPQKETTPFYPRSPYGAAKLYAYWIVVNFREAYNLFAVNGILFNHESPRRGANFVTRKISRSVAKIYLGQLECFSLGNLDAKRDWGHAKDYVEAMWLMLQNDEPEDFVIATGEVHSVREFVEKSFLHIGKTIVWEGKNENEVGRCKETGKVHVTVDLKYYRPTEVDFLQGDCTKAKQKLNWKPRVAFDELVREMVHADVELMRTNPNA
# Chain of UniProt Q969S8 (Q969S8 whole entry, looked up): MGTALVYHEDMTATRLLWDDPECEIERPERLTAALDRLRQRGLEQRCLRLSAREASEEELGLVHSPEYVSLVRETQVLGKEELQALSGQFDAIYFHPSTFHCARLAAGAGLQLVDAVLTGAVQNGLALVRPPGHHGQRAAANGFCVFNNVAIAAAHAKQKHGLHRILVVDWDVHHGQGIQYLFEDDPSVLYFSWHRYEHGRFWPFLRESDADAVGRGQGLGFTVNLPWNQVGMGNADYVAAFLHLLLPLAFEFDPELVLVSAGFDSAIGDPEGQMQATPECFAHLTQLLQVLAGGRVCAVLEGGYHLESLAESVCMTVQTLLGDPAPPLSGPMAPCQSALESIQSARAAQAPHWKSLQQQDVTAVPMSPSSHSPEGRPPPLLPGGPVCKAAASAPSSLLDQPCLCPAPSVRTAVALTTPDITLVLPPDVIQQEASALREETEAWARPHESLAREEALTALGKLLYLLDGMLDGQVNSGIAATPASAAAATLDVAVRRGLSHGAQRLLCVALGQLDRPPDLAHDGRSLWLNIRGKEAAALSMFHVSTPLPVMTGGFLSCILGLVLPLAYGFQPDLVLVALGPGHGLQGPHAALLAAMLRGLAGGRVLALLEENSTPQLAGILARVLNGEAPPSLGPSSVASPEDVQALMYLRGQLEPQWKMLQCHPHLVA
# Chain of UniProt P43250 (P43250 whole entry, looked up): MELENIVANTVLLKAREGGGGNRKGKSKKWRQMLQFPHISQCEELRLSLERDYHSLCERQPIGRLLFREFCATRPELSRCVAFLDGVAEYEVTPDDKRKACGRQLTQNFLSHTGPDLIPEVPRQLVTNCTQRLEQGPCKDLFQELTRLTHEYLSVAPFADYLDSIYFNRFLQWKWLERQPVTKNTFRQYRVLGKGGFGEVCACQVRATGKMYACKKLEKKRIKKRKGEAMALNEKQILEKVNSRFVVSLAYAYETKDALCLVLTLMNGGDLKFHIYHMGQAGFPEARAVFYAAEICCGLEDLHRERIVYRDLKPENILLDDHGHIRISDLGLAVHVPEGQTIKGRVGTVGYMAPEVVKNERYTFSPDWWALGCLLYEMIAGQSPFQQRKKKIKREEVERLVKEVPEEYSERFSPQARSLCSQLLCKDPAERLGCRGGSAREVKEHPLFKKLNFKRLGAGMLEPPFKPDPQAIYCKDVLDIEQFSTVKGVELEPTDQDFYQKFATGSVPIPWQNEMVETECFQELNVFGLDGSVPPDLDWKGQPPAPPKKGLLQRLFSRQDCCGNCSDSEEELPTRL
Target,log2 fold change (ibrutinib),log2 fold change [1],log2 fold change (ralimetinib),log2 fold change [2],log2 fold change [3],log2 fold change [4],log2 fold change [5],log2 fold change [6],log2 fold change [7],log2 fold change [8]
GRK6 isoform 2 (UniProt P43250),0.083,0.04,-0.073,-0.068,-0.036,0.021,-0.092,0.048,-0.049,-0.005
IMPDH2 (UniProt P12268),0.049,-0.003,0.034,0.028,0.025,-0.034,0.019,0.017,-0.006,0.016
GLYR1 (UniProt Q49A26),0.113,0.017,0.038,-0.15,0.033,0.07,-0.339 (active),0.126,0.106,0.032
KEAP1 (UniProt Q14145),0.014,0.001,0.017,-0.014,-0.015,-0.026,-0.049,0.012,0.019,-0.024
HSP90AA4P (UniProt Q58FG1),0.026,-0.123,-0.011,-0.055,0.021,-0.071,-0.045,0.073,0.097,-0.051
IGFBP4 (UniProt P22692),0.035,0.169,0.012,-0.087,-0.029,-0.021,0.236,0.123,0.037,-0.139
ISY1 isoform 1 (UniProt Q9ULR0),0.019,0.028,0.007,-0.029,-0.056,-0.019,-0.157,-0.006,-0.02,-0.04
HAUS3 (UniProt Q68CZ6),-0.025,-0.021,0.009,-0.019,0.001,0.022,0.026,0.014,0.025,0.025
KBTBD4 isoform 2 (UniProt Q9NVX7),0.051,-0.026,-0.069,0.009,-0.039,-0.156,-0.045,0.142,-0.014,0.031
HNRNPLL (UniProt Q8WVV9),-0.024,0.016,0.005,0.005,-0.004,-0.019,-0.012,0.026,0.024,0.021
GMDS (UniProt O60547),0.042,-0.018,0.025,0.01,-0.023,0.031,0.022,0.027,0.008,0.015
HSPBAP1 (UniProt Q96EW2),-0.008,0.039,-0.056,-0.095,0.038,-0.214,-0.324,0.002,0.084,0.084
KHDRBS1 (UniProt Q07666),0.023,-0.517 (active),-0.021,-0.009,0.016,0.023,0.007,-0.026,0,0.044
GSTP1 (UniProt P09211),-0.012,0.042,0.011,-0.003,0.021,-0.011,0.036,-0.025,0.003,-0.003
HEATR6 (UniProt Q6AI08),0.045,-0.036,0.064,-0.031,-0.051,0.033,-0.069,-0.004,0.083,-0.009
GOLPH3 (UniProt Q9H4A6),0.024,0,0.034,-0.019,0.043,-0.023,0.001,-0.02,-0.023,0.004
GTF2H4 (UniProt Q92759),0.039,0.003,0.058,-0.006,0.021,0.054,-0.014,-0.015,0.052,0.037
HDAC10 (UniProt Q969S8),-0.038,0.019,-0.106,0.144,-0.207,-0.11,-0.088,0.037,0.022,0.017
HLCS (UniProt P50747),0.012,0.023,-0.005,-0.019,-0.025,0.018,-0.015,0.029,0.057,-0.032
HNRNPUL1 (UniProt Q9BUJ2),0.028,-0.13,0.017,-0.014,-0.019,0,-0.012,-0.275 (active),0,0.007
GLUD2 (UniProt P49448),-0.063,0.063,0.02,-0.043,-0.012,0.018,-0.028,0.061,0.001,0.033
IFNGR1 (UniProt P15260),-0.033,-0.12,-0.018,-0.256,-0.014,0.162,-0.077,0.017,0.073,-0.213
HMGB2 (UniProt P26583),-0.038,0.012,-0.034,0.026,0.014,-0.013,-0.001,-0.035,0.015,-0.004
IRF2BPL (UniProt Q9H1B7),0.052,0.004,0.039,0.026,-0.026,0.02,-0.018,0.045,0.029,-0.038
GPX4 (UniProt P36969),-0.013,0.01,0.011,0.018,-0.004,0.006,-0.002,0.014,0.003,0.039
H4C1 (UniProt P62805),0.055,-0.008,-0.078,-0.037,-0.046,0.075,-0.082,0.011,-0.022,0.008
IGF2BP3 (UniProt O00425),0.006,-0.019,-0.012,0.011,0.024,-0.009,0.011,-0.047,0.007,0.021
GPR108 (UniProt Q9NPR9),-0.017,-0.063,0.001,-0.024,-0.08,0.039,0.049,0.027,-0.062,-0.004
GOLPH3L (UniProt Q9H4A5),0.058,0.005,-0.058,0.071,0.009,-0.042,-0.01,0.114,-0.029,0.006
